From PubChem BioAssay
An excerpt weighted towards active compounds, which were near 12% of everything screened.
USP30 block: inhibitors of human USP30 deubiquitinase. inhibition, % at 25 µM. Q70CQ3. purified USP30, Ub-rhodamine cleavage fluorescence. hit rate 5.3% among 47,000
USP28 inh: human USP28 deubiquitinase inhibition; hit rate 3% among 47,000; inhibition, % at 25 µM; Q96RU2; purified USP28, Ub-rhodamine cleavage fluorescence, 30 min
USP17 block: inhibitors of human USP17 deubiquitinase; A8MUK1; purified USP17, Ub-rhodamine cleavage fluorescence, 3 h; inhibition, % at 50 µM; hit rate 6.5% among 47,000; AID 1645855
Target sequence (A8MUK1 whole entry, looked up): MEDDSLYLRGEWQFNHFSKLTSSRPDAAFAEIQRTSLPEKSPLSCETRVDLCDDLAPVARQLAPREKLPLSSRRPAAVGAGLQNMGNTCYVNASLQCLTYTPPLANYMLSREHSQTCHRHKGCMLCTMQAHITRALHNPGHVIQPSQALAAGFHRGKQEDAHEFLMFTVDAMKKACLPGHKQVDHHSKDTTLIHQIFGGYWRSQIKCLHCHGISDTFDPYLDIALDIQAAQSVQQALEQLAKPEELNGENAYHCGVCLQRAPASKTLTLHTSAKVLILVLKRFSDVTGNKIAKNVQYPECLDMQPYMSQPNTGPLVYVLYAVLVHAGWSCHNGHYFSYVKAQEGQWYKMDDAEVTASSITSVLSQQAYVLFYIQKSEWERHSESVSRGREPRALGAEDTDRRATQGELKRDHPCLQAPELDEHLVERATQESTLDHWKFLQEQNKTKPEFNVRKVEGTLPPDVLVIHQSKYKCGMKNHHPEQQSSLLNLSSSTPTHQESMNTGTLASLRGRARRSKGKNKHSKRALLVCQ
OTUD3 inh: inhibitors of human OTUD3 deubiquitinase; purified OTUD3, Ub-rhodamine fluorescence, 2 h; hit rate 0.7% among 47,000; inhibition, % at 25 µM; Q5T2D3
Starred values were filed as active, the others as inactive; i = inactive; · = not tested or not shown. Rule as the data show it: active = inhibition above about 30%; inactive = the rest.

SMILES | USP30 block | USP28 inh | USP17 block | OTUD3 inh
Cc1ccc2[nH]c(=O)c(CN(CC3CCCO3)S(C)(=O)=O)cc2c1 (stereo unspecified) | 23.2 | 8.1 | 1.9 | 7.0
CCCS(=O)(=O)N1CCc2ccc(NC(=O)c3ccccc3)cc2C1 | -0.3 | 3.2 | 0.3 | -0.1
Cc1cccc(NC(=O)CSc2nnc(-c3n[nH]c4c3CCC4)n2N)c1 | 28.4 | 14.2 | 63.3* | 13.6
O=C(Cn1c(=O)n(Cc2ccncc2)c(=O)c2ncccc21)Nc1cccc(F)c1 | 1.2 | 4.1 | -2.0 | 1.7
Cc1cccc(-n2ccc3nc(N4CCc5ccccc5C4)ncc3c2=O)c1 | -8.0 | 14.7 | 5.1 | 4.8
Cc1cnnn1-c1ccc(C(=O)Nc2ccccc2F)cc1 | 34.0* | 12.5 | 15.5 | 10.4
COc1ccc(CNC(=O)C2CCCN(C(=O)c3[nH]c(C)cc3C)C2)c(OC)c1 (stereo unspecified) | 7.0 | -18.0 | -4.4 | -10.1
O=C(Nc1ccccc1F)C1CN(C(=O)c2ccc3c(c2)OCO3)C1 | -15.5 | 0.1 | -1.8 | 0.7
Nc1ncnc2c1c(-c1ccccc1)c(-c1ccccc1)n2CCc1ccc(F)cc1 | 45.4* | 0.5 | 44.3* | 10.7
COc1ccccc1Nc1ncc(C(=O)NCc2ccc3c(c2)OCO3)c2ccccc12 | 13.6 | 5.1 | 32.0* | 10.4
O=C(CSc1ccc(-c2cccc([N+](=O)[O-])c2)nn1)Nc1cccc(F)c1 | 45.0* | 40.3* | 78.9* | 5.2
CCCOc1cccc(C(=O)Nc2ccc(-n3cnnn3)cc2)c1 | 82.9* | 46.9* | 50.6* | 5.7
COc1ccccc1NC(=O)c1cc(S(=O)(=O)N2CCCC2)ccc1Cl | -6.6 | 1.7 | 0.3 | -1.1
O=C1CCC(=O)NCCCCCN(O)C(=O)CCC(=O)NCCCCCN(O)C(=O)CCC(=O)NCCCCCN1 | 44.3* | 17.7 | 13.0 | 19.5
O=C(CSc1ccc(-c2ccncc2)nn1)Nc1ccc(Cl)cc1 | 23.3 | 10.4 | 31.8* | 14.5
O=C1CC(c2cccc(F)c2)c2sccc2N1 (stereo unspecified) | 17.8 | 23.8 | 8.8 | 3.0
CC(=O)c1ccc(NC(=O)CC2C(=O)Nc3nc4ccccc4n32)cc1 (stereo unspecified) | -14.3 | 8.2 | 74.6* | 0.2
Cc1cc(N2CCCC2)n2nc(CN3CCCC(C)C3)nc2n1 (stereo unspecified) | -38.2 | 0.6 | -17.0 | -7.9
CC(C)CC(=O)Nc1cc(F)c2nc(N3CCOCC3)ccc2c1 | -53.2 | -10.9 | 75.1* | -6.7
Cc1c(CC(=O)NC2CC2)c(=O)oc2cc3c(cc12)CCC1(CCCCC1)O3 | 25.8 | 14.4 | 12.9 | 22.4
Cc1cc(-c2cnc(N3CCCCC3)nc2C2CCN(c3ncccn3)CC2)on1 | -0.8 | -0.3 | 4.8 | 5.6
CC1=C(C(=O)OCc2ccc3c(c2)OCO3)C(c2ccccc2C)CC(=O)N1 (stereo unspecified) | 27.6 | 15.2 | 13.3 | 5.7
CC1(C)Cc2c(sc3nc(SCc4ccccc4)nc(SCC(=O)Nc4ccccc4)c23)CO1 | 3.7 | -2.2 | -7.4 | -0.2
Cc1cccc(C(=O)N2CCN(c3cc(=O)n(C)c(=O)n3C)CC2)c1 | 4.5 | 9.6 | 12.8 | 7.9
CC(C)[C@H](NC(=O)[C@@H](C)NC(=O)C1(c2ccccc2)CCN(C(=O)OC(C)(C)C)CC1)C(=O)O | 22.2 | 9.8 | 12.6 | 9.8
SMILES | USP30 block | USP28 inh | USP17 block | OTUD3 inh
CC(=O)Nc1nsc(N2CCC(C(=O)N3CCN(c4ccc(F)cc4)CC3)CC2)n1 | 22.8 | 8.0 | 7.3 | 13.4
O=C(Nc1nc2cc3c(cc2s1)OCCO3)C1CCCCC1 | 12.9 | 22.1 | 11.4 | 7.2
CC1CCCCN1c1nc(F)c2c(c1F)S(=O)(=O)CCN2Cc1ccccc1 (stereo unspecified) | -24.3 | 8.8 | 56.8* | 7.3
CCOc1ccc(CCNC(=O)c2cc(Nc3ccccc3C)nc3ccccc23)cc1OCC | 56.2* | 41.2* | 57.7* | 13.2
Cc1ccc(C(C)C)c(OCc2nc3ccccc3n2CC(C)C)c1 | 24.9 | 10.7 | 20.2 | 17.1
Cc1ccc(NC(=O)CN2C(=O)C3CCCN3C(=O)c3ccc(F)cc32)cc1 (stereo unspecified) | 7.5 | 1.4 | 2.1 | 1.9
CCN1CCC2(CN(C(C)=O)CC23CCN(C(=O)c2ccc(Cl)cc2)CC3)C1=O (stereo unspecified) | 17.0 | 9.3 | -3.2 | 4.3
O=C(Cc1nnc(-c2cnccn2)o1)Nc1ccc(F)c(Cl)c1 | 16.5 | 14.0 | 13.2 | 4.2
COc1cccc(N2CC(=O)Nc3c(oc4nc(-c5ccccc5)cc(C)c34)C2=O)c1 | 36.9* | 3.6 | 2.6 | 22.0
OCCCNc1cc(-c2cccc(C(F)(F)F)c2)nc(-c2ccccn2)n1 | -12.3 | -9.1 | -41.6 | -6.1
O=C(Nc1ccc2c(c1)OCCO2)C1CN(C(=O)c2ccc3c(c2)OCO3)C1 | 5.2 | 43.2* | -0.3 | 7.0
Cc1ccc(C)c(Cn2nnc3c(=O)[nH]c(C4CCN(S(=O)(=O)c5ccc(S(=O)(=O)N6CCOCC6)cc5)CC4)nc32)c1 | 33.2* | 15.5 | 40.4* | 26.8
COc1ccc(NC(=O)CCCC(=O)c2ccccc2)c(OC)c1 | 8.8 | 6.5 | 5.2 | 6.5
C=Cc1ccc(Cn2cc(C(=O)O)c(S(=O)(=O)N3CCCCC3)n2)cc1 | -22.7 | -5.9 | -52.5 | -0.5
CC1=C(c2ccc(F)cc2)S(=O)(=O)N=C1Nc1cc(C)cc(C)c1 | 19.1 | 5.9 | 8.7 | 2.5
CC(C)Cc1nc2sc3c(NC4CCCCC4)ncnc3c2c2c1CCC2 | -8.5 | -8.2 | -8.1 | -3.7
Nc1c(-c2nc(-c3ccccc3)cs2)nnn1-c1ccccc1 | · | · | 7.6 | 6.3
COC(=O)c1ccccc1NC(=O)C1CCCN(c2nnc(-n3cccc3)s2)C1 (stereo unspecified) | 36.4* | 17.6 | · | 27.7
O=C(NCc1cccc(Cl)c1)c1ccc(-c2nnc(-c3ccccc3)o2)cc1 | 22.4 | 3.2 | 50.3* | 4.2
COc1cccc2c(C)nc(NC3=NCN(CCc4ccccc4)CN3)nc12 | 33.4* | 14.8 | 0.4 | 12.7
Cc1c(C(=O)N=CN(C)C)sc(C#N)c1-c1ccccc1 | 32.0* | 7.3 | 17.8 | 3.7
Cc1cccc(CC(=O)N2CCN=C2SCc2ccccc2)c1 | 19.2 | 16.5 | 6.8 | 8.1
Cc1nn(-c2nc3ccccc3[nH]2)c2c1C(c1cccs1)CC(=O)N2 (stereo unspecified) | -18.5 | 30.5* | 52.3* | 9.6
O=C(c1ccco1)N1CCN=C1SCc1ccccc1F | -2.7 | 74.7* | -12.5 | 8.8
Cc1cc(C(=O)COc2ncnc3sccc23)c(C)n1-c1ccc2c(c1)OCO2 | · | · | 57.3* | -1.6
COc1ccc(CCNC(=O)CN2C(=O)c3ccccc3C2c2c(C)[nH]c3ccccc23)cc1OC (stereo unspecified) | -37.2 | 0.0 | -11.5 | -3.9
CCOc1ccc(NC(=O)CC2N=C(N3CCN(c4ccccc4F)CC3)NC2=O)cc1 (stereo unspecified) | 35.0* | 3.1 | 12.9 | 13.2
Cc1ccc(C(O)Cn2cc(C(=O)Nc3cccc(C)c3)nn2)cc1 (stereo unspecified) | · | · | 79.6* | -1.4
